Only some compounds are listed: those with a hit (about 2.9% of all), similar ones and a draw of the others.
PAFAH1B3 inh = PAFAH1B3 enzyme inhibitors, primary screen, biochemical, fluorescence polarization, human; 340,000 tested, 0.28% active; recombinant PAFAH1B3, FP-rhodamine probe; AID 492972, 2010; inhibition, % at 3.39 µM;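 active means inhibition above the screen-wide average of all tested compounds plus 3 SD, cut at about 25% in these data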
pPAFAH FP inh = pPAFAH enzyme inhibitors, primary screen, biochemical, fluorescence polarization, human; inhibition, % at 3.39 µM; Platelet-activating factor acetylhydrolase (Homo sapiens), Q13093; 330,000 tested, 1.5% active; AID 463082, 2010; recombinant pPAFAH, FP-rhodamine probe fluorescence polarization;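 active means inhibition above the mean inhibition across the screen plus 3 SD, cut at about 25% in these data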;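 further: inhibitors block binding of the rhodamine activity-based probe so polarization drops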
Target sequence (Q13093 whole entry, looked up): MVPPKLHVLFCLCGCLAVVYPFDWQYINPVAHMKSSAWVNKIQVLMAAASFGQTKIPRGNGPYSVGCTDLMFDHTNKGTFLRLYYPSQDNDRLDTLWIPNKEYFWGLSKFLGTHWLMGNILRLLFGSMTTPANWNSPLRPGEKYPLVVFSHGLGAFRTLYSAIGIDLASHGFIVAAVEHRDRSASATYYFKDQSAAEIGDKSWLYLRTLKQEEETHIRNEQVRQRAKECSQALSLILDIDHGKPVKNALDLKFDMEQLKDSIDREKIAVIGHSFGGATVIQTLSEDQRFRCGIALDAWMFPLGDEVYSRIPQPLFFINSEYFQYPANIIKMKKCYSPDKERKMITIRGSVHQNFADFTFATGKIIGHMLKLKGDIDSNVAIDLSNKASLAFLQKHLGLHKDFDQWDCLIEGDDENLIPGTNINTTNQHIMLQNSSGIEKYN
LYPLA1 counter = LYPLA1 inhibitors, primary screen, counter-screen for PME1 inhibitor project, biochemical, fluorescence polarization, FP-Rh probe ABPP | Acyl-protein thioesterase 1 (Homo sapiens), O75608 | recombinant LYPLA1 | inhibition, % at 5.9 µM | 320,000 tested, 0.16% active | AID 2174, 2009;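 active means inhibition above the mean of all tested compounds plus 3 SD, set per campaign, cut at about 14% in these data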;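 further: inhibitors block serine hydrolase probe labeling of LYPLA1 so polarization falls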
PAFAH1B2 FP inh = PAFAH1B2 enzyme inhibitors, primary screen, biochemical, fluorescence polarization, human. Platelet-activating factor acetylhydrolase IB subunit alpha2 (Homo sapiens), P68402. 340,000 tested, 1.2% active. recombinant PAFAH1B2, FP-rhodamine activity probe. inhibition, % at 3.39 µM;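 active means inhibition above the mean of all tested compounds plus 3 SD, cut at about 24% in these data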
PAFAH2 inh = PAFAH2 enzyme inhibitors, primary screen, biochemical, fluorescence polarization, human; recombinant PAFAH2, FP-rhodamine activity probe; inhibition, % at 3.39 µM; 340,000 tested, 0.99% active; AID 492956, 2010;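 active means inhibition above the mean over all tested compounds plus 3 SD, cut at about 30% in these data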;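 further: inhibitors block probe labeling of enzyme so polarization drops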
LYPLA2 counter = LYPLA2 inhibitors, primary screen, counter-screen for PME1 inhibitor project, biochemical, fluorescence polarization, FP-Rh probe ABPP; Acyl-protein thioesterase 2 (Homo sapiens), O95372; recombinant LYPLA2; inhibition, % at 5.9 µM; 320,000 tested, 0.38% active; AID 2177, 2009;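 active means inhibition above the screen-wide mean plus 3 SD, limit set per campaign, cut at about 26% in these data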
Target sequence (O95372 whole entry, looked up): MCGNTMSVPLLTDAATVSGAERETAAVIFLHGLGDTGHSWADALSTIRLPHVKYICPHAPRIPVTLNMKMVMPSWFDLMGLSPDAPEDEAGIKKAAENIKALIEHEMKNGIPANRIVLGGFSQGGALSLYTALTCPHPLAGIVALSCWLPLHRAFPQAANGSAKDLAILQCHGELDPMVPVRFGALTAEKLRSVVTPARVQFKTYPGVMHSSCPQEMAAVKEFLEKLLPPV
Each line names hits and unclear results; the compound was inactive in the other large screens.

CC(NC(=O)C(C)N1C(=O)C2C3CC(C(Br)C3Br)C2C1=O)c1ccccc1 (stereo unspecified)	none
CN(C)C(=O)c1ccc2c(c1[N+](=O)[O-])C(=O)c1ccccc1C2=O	none
O=C(NCc1ccccc1F)C1CCN(C(=O)Nc2ccc(F)cc2)CC1	none
O=C(COc1ncnc2cc(Cl)ccc12)c1ccccc1	none
NC(=O)COC(=O)CC12CC3CC(CC(Br)(C3)C1)C2	PAFAH1B2 FP inh 26.5
COCc1cc([C@@H]2C[C@H]3CN(c4ccccc4)C(=O)[C@]34CCCN24)ccc1OC	none
CC1(OC(=O)c2ccc(Cl)nc2)C(=O)C=C2C=C(c3ccc(C#N)cc3)OC=C2C1=O (stereo unspecified)	pPAFAH FP inh 42 (no result: PAFAH1B3 inh, PAFAH1B2 FP inh, PAFAH2 inh)
CC(C)(C)c1ccc(C2=CC(c3ccccc3)n3ncnc3N2)cc1 (stereo unspecified)	pPAFAH FP inh 26, PAFAH1B2 FP inh 58
O=c1cc(-c2ccc(O)cc2)oc2c([C@@H]3O[C@H](CO)[C@@H](O)[C@H](O)[C@H]3O)c(O)c([C@@H]3O[C@H](CO)[C@@H](O)[C@H](O)[C@H]3O)c(O)c12	none
CCc1ccccc1NC(=O)CN(C)C(=O)COC(=O)c1cccnc1Cl	none (no result: LYPLA1 counter, LYPLA2 counter)
C/C(=N/OC(=O)C1CC12CCC2)c1ccc(Br)cc1 (stereo unspecified)	PAFAH1B2 FP inh 52.5, PAFAH2 inh 50.6
CC(C)Cc1csc(NC(=O)c2ccc(Cl)cc2)c1C(=O)O	PAFAH2 inh 42.4
CN(CCOc1ccc(Cl)cc1)C(=O)c1cc(-c2ccco2)nc2ccccc12	pPAFAH FP inh 26
COc1ccc(OC)c(N(CC(=O)Nc2cccnc2)S(=O)(=O)c2ccccc2)c1	none
COc1ccc(C2CC(=O)C3=C(C2)Nc2ccccc2N(C(=O)CCC(=O)O)C3c2ccc(F)cc2)cc1OC (stereo unspecified)	none
O=C(NCC(c1ccco1)N1CCCCC1)c1cccc(NS(=O)(=O)c2ccc(Br)cc2)c1 (stereo unspecified)	PAFAH1B2 FP inh 29.7
CCCS(=O)(=O)c1c(S(=O)(=O)CCC)c2ccc(C(N)=O)cn2c1C(=O)OC	none
OC(COc1ccc(F)cc1)CN1CCN(c2ccccc2F)CC1 (stereo unspecified)	none
O=C(NNC(=O)C12CC3CC(CC(C3)C1)C2)c1cccc([N+](=O)[O-])c1	PAFAH1B2 FP inh 30
Cc1ccc([C@H]2C(C(=O)O)=CC[C@@H](c3cccs3)N2S(=O)(=O)c2ccc(C)cc2)cc1	PAFAH1B2 FP inh 27 (no result: LYPLA1 counter, LYPLA2 counter)
CCN(CC)S(=O)(=O)c1cccc(-c2n[nH]c(=S)n2Cc2ccccc2)c1	none
COc1ccccc1C(=O)ON=C1c2ccccc2-c2ccccc21	pPAFAH FP inh 29.2, PAFAH2 inh 57.0
CCOC(=O)NC(=O)CSc1nc(-c2ccc(C)c(C)c2)cn1-c1ccccc1	pPAFAH FP inh 32
O=c1c(Cc2ccc(Cl)cc2Cl)c(O)ccn1Cc1ccc(Cl)cc1	PAFAH1B2 FP inh 27.8
Cc1ccc(-c2cc(-c3ccc(C)o3)nc(N)c2C#N)cc1	none
CC(C)(C)c1ccc(S(=O)(=O)/N=C2\C=C(NS(=O)(=O)c3ccccc3)C(=O)c3ccccc32)cc1	PAFAH1B2 FP inh 41
COC(=O)C1=C(C)N(C(C)C)C(=O)C1(NC(C)=O)C(F)(F)F (stereo unspecified)	none
COc1ccc(-c2c(C)nn3c(N4CCN(Cc5ccccc5)CC4)cc(C)nc23)cc1OC	none
CC(C)c1ccc(Nc2c([N+](=O)[O-])c(=O)n(C)c3ccccc23)cc1	none
CC1CN(C(=O)c2cc(-c3ccncc3)nc3ccccc23)CC(C)O1 (stereo unspecified)	none
CCCCOC(=O)n1c(=O)oc2cc(S(=O)(=O)N3CCCCC3)ccc21	none
CCCC[C@@H]1C=C(C(=O)O)[C@H](c2ccc(Cl)cc2)N1S(=O)(=O)c1ccc(C)cc1	PAFAH1B2 FP inh 28 (no result: LYPLA1 counter, LYPLA2 counter)
O=C(O)CC/C(=N\Nc1ccc(S(=O)(=O)N2CCCC2)cc1[N+](=O)[O-])c1cccs1	PAFAH1B2 FP inh 28 (no result: pPAFAH FP inh, LYPLA1 counter, LYPLA2 counter)
COc1cc2c(cc1OC)C1=NC(=O)CN1C(SCc1ccc(C)cc1)=N2	none
O=C(C[C@@H]1C/C=C\C[C@@H](Cc2ccc(F)cc2)C(=O)OC[C@@H]2CCCN2C1=O)NCCO	PAFAH1B2 FP inh 47.3 (no result: LYPLA1 counter, LYPLA2 counter)
Cc1cc(=O)oc2c3c(cc(OCC(=O)NCC(=O)N[C@H](C(=O)O)C(C)C)c12)OC(C)(C)CC3	none
CCOc1ccc(S(=O)(=O)N2CCN(c3ccccc3F)CC2)c2cccnc12	none
CCOC(=O)Cc1ccc(NCc2ccc(Cl)cc2)cc1	PAFAH1B2 FP inh 24
Cc1ccc(NC(=O)CN(C)C(=O)c2cc(-c3ccco3)nc3ccccc23)cc1	pPAFAH FP inh 32
Cc1ccccc1NC(=O)CSc1ccsc1[N+](=O)[O-]	pPAFAH FP inh 27.0
Cc1cc(NC(=O)CSCC(=O)Nc2cc(C(F)(F)F)ccc2N2CCOCC2)no1	PAFAH1B2 FP inh 26
CC(=O)NC1=NN(C(C)=O)C(C)(CS(=O)(=O)c2ccc3ccccc3c2)S1 (stereo unspecified)	none
CC(C)CN(C(=O)COC(=O)CSc1ccc([N+](=O)[O-])cc1)C1CCS(=O)(=O)C1 (stereo unspecified)	PAFAH1B2 FP inh 25
CCN(CC)c1ccc(C(=O)OCC(=O)NC(C)(C)C)cc1	pPAFAH FP inh 34, PAFAH2 inh 81
Clc1ccc2c(c1)c1cc(Cl)ccc1n2CN1CCOCC1	pPAFAH FP inh 27
COc1ccccc1-n1c(SCC(=O)NC(C)(C)C)nc(O)cc1=O	none
CCC(=O)OC1(C)C(=O)C=C2C=C(c3ccc(C#N)cc3)OC=C2C1=O (stereo unspecified)	pPAFAH FP inh 33
COC(=O)c1c(NC(=O)/C=C/C(=O)O)sc(C)c1-c1ccc(C)cc1	none
COc1ccc(CNC(=O)COC(=O)/C=C/c2cccs2)cc1	none
COc1ccc(OC)c(NC(=O)COC(=O)c2n[nH]c3ccccc23)c1	none
O=C(OC1CCN(c2ccc([N+](=O)[O-])cc2)CC1)c1ccccc1	none
COc1ccc(NC(=O)COC(=O)Cc2ccc(Br)cc2)cc1	pPAFAH FP inh 29
O=C(NC(=S)Nc1ccc(Cl)c(C(=O)O)c1)c1ccco1	none
CCCCc1cc(=O)oc2c(C)c(OCC(=O)N3CCCC3)ccc12	none
O=C(COC(=O)c1n[nH]c2ccccc12)NCCc1ccccc1	none (no result: LYPLA1 counter, LYPLA2 counter)
CCOC(=O)C(NC(=O)CC)(Nc1sc2c(c1C(=O)OC)CCN(C)C2)C(F)(F)F (stereo unspecified)	none
CC(C)(C)[C@@H]1C=C(C(=O)O)[C@H](c2ccc(Cl)cc2)N1S(=O)(=O)c1ccccc1	PAFAH1B2 FP inh 27 (no result: LYPLA1 counter, LYPLA2 counter)
COc1cccc(-c2nc(SCC(=O)Nc3nc(-c4ccccc4)c(C)s3)[nH]c(=O)c2C#N)c1	none
Cc1ccc(CNC(=O)Nc2ccc(Cl)cc2)cc1	PAFAH1B2 FP inh 65
CCN(CC)c1ccc(NC(=O)COC(=O)c2ccc3ccccc3n2)cc1	pPAFAH FP inh 26
Cc1ccc(S(=O)(=O)N2[C@@H](c3ccc(C#N)cc3)C(C(=O)O)=C[C@H]2CC2CCCC2)cc1	PAFAH1B2 FP inh 27 (no result: LYPLA1 counter, LYPLA2 counter)

Screens from PubChem BioAssay.
